Compound activity deposited in PubChem BioAssay by The Scripps Research Institute Molecular Screening Center.
Most compounds without a hit are left out; they make up all but 2.3% or so of the library.
CHO-K1 Ca antag – M1 antagonist counterscreen hit in parental CHO-K1 cells; ATP-induced calcium, Fluo-8 fluorescence; inhibition, % at 3 µM; hit rate 0.6% among 360,000;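 active = inhibition above a per-plate cutoff, the plate's mean sample inhibition plus 3 SD, cut at about 24% in these data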;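 note: 0% = DMSO plus EC80 ATP and 100% = DMSO alone without ATP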
CHRM1 agonist – human M1 muscarinic receptor agonism; P11229; CHO-K1 hM1, Fluo-8 calcium fluorescence, agonist mode; 0% DMSO, 100% acetylcholine EC100; activation, % at 3 µM; hit rate 0.33% among 360,000; AID 588814;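 active = activation above the run's mean compound activation plus 3 SD, cut at about 16% in these data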;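 note: peak over basal fluorescence ratio within a 140 s kinetic read after compound addition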
Target sequence (P11229 whole entry, looked up): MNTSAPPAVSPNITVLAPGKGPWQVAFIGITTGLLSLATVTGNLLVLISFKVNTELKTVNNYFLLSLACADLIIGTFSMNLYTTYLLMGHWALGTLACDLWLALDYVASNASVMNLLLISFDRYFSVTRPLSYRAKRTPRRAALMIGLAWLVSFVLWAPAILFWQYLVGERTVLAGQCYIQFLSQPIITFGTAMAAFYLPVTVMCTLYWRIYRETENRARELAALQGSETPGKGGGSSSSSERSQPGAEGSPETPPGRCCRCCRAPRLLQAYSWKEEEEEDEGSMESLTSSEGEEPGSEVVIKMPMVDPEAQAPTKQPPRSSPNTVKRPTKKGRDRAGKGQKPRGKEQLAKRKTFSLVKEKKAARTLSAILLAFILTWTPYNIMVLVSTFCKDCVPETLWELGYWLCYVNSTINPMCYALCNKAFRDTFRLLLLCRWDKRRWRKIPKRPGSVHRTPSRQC
CHO-K1 Ca ag – counter-screen for M1 agonists: effect in parental CHO-K1 cells; Fluo-8 calcium fluorescence; scaled to maximal ATP response, vehicle zero; activation, % at 3 µM; hit rate 0.48% among 360,000; AID 602248; in the data active = activation above about 15%;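 note: untransfected CHO-K1 host cells lacking M1 receptor as counterscreen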
M1 PAM parental – nonselective activator or artifact in parental CHO-K1 calcium assay; hit rate 0.02% among 360,000; ATP EC20, Fluo-8 calcium fluorescence; 0% at ATP EC20, 100% at ATP max; activation, % at 3 µM;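 active = activation above the run cutoff, the mean activation of all test compounds plus 3 SD, cut at about 40% in these data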;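 note: peak over basal fluorescence ratio in a 140 s read after ATP addition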
M1 antag – blocks human M1 muscarinic receptor | inhibition, % at 3 µM | P11229 | hit rate 1.3% among 360,000 | CHO-K1 hM1, Fluo-8 calcium fluorescence, ACh EC80 antagonist;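 active = percent inhibition above its own plate's cutoff, namely the mean of that plate's compound wells plus 3 SD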;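 note: peak over basal fluorescence ratio during 140 s after agonist addition; 0% = ACh EC80 plus DMSO and 100% = DMSO alone without agonist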
CHRM1 PAM – potentiates human M1 receptor response to acetylcholine | AID 588819 | CHO-K1 hM1, Fluo-8 calcium fluorescence, ACh EC20; 0% = ACh EC20, 100% = maximal ACh | hit rate 0.088% among 360,000 | activation, % at 3 µM; in the data active = activation above about 19%, passing the limit was not always enough
Starred values were filed as active, the others as inactive.

How did Cc1ccc(NC(=O)C2(C)CCN2Cc2cccc3c2OCO3)cc1O (configuration not stated) do in these assays?
CHO-K1 Ca antag: -11.8; CHRM1 agonist: -0.8; CHO-K1 Ca ag: 3.2; M1 PAM parental: 9.9; M1 antag: 1.5; CHRM1 PAM: -7.4

How did COc1ccc2cc(C3(C)NC(=O)N(CC(=O)N4CCCCC4)C3=O)ccc2c1 (configuration not stated) do in these assays?
CHO-K1 Ca antag: -5.8; CHRM1 agonist: 3.3; CHO-K1 Ca ag: 1.3; M1 PAM parental: 8.2; M1 antag: -18.1; CHRM1 PAM: 12.9

Results for O=C(NC1CCCC1)c1ccc2nc(-c3ccco3)c(-c3ccco3)nc2c1 ?
CHO-K1 Ca antag: 26.1*; CHRM1 agonist: -1.8; CHO-K1 Ca ag: 0.0; M1 PAM parental: -6.3; M1 antag: -2.0; CHRM1 PAM: 1.4

How did Fc1cccc(Cc2c(-c3ccco3)nc3ccc(Br)cn23)c1 do in these assays?
CHO-K1 Ca antag: -20.6; CHRM1 agonist: -0.8; CHO-K1 Ca ag: -0.1; M1 PAM parental: 22.4; M1 antag: -17.4; CHRM1 PAM: 4.9

What do the screens show for `CN(C)S(=O)(=O)c1ccc2oc(SCC(N)=O)nc2c1`?
CHO-K1 Ca antag: 5.0; CHRM1 agonist: -1.2; CHO-K1 Ca ag: 0.4; M1 PAM parental: -6.8; M1 antag: -9.1; CHRM1 PAM: 8.4

Results for CC(C)C(NC(=O)c1ccco1)C(=O)NC1CCCCCC1 (configuration not stated) ?
CHO-K1 Ca antag: -1.8; CHRM1 agonist: -5.0; CHO-K1 Ca ag: 0.0; M1 PAM parental: -9.7; M1 antag: -6.9; CHRM1 PAM: 3.2

How did C=CCc1cc(Cl)ccc1OCCOCCNC(C)CC (configuration not stated) do in these assays?
CHO-K1 Ca antag: -8.7; CHRM1 agonist: -8.2; CHO-K1 Ca ag: 2.8; M1 PAM parental: -1.7; M1 antag: 38.4*; CHRM1 PAM: -24.5

Results for OCCN(CC#CC(O)(c1ccccc1)c1cccc(F)c1)CCO (configuration not stated) ?
CHO-K1 Ca antag: -19.2; CHRM1 agonist: -8.4; CHO-K1 Ca ag: 0.1; M1 PAM parental: 20.1; M1 antag: -16.4; CHRM1 PAM: 9.7

How did CC1Cc2ccccc2N1CC(=O)Nc1cc(S(=O)(=O)N2CCOCC2)ccc1Cl (configuration not stated) do in these assays?
CHO-K1 Ca antag: 11.7; CHRM1 agonist: -2.4; CHO-K1 Ca ag: 1.7; M1 PAM parental: -16.6; M1 antag: 11.1; CHRM1 PAM: -11.3

What do the screens show for `COc1ccc(OC)c(C2(O)CSC(=Nc3cccnc3)N2Cc2ccco2)c1` (configuration not stated)?
CHO-K1 Ca antag: -6.3; CHRM1 agonist: -1.8; CHO-K1 Ca ag: 1.9; M1 PAM parental: 6.9; M1 antag: 1.1; CHRM1 PAM: 1.7

Results for C=CCN1C(=NC(=O)CCCC(=O)O)SC2CS(=O)(=O)CC21 (configuration not stated) ?
CHO-K1 Ca antag: 28.2*; CHRM1 agonist: -2.0; CHO-K1 Ca ag: -0.4; M1 PAM parental: -6.5; M1 antag: 13.9; CHRM1 PAM: -4.2

How did CCOC(=O)c1nn(-c2ccc(C)cc2)c(=O)c2c(N)scc12 do in these assays?
CHO-K1 Ca antag: 32.8*; CHRM1 agonist: 0.2; CHO-K1 Ca ag: -0.8; M1 PAM parental: -9.4; M1 antag: 22.1; CHRM1 PAM: -6.6

Results for CN1CCN(C(=O)/C(=C/c2ccccc2)c2ccccc2)CC1 ?
CHO-K1 Ca antag: -4.7; CHRM1 agonist: -7.2; CHO-K1 Ca ag: 8.7; M1 PAM parental: 24.8; M1 antag: 98.5*; CHRM1 PAM: -20.7

What do the screens show for `Cc1csc2c(N3CCN(C(=O)c4ccc(C(C)(C)C)cc4)CC3)ncnc12`?
CHO-K1 Ca antag: 22.4; CHRM1 agonist: -0.2; CHO-K1 Ca ag: 11.6; M1 PAM parental: -27.3; M1 antag: 21.4; CHRM1 PAM: -14.4

How did Cc1c(NC(=O)c2cc(C(C)C)on2)c(=O)n(-c2ccccc2)n1C do in these assays?
CHO-K1 Ca antag: 7.0; CHRM1 agonist: -8.8; CHO-K1 Ca ag: 0.3; M1 PAM parental: -9.1; M1 antag: 35.8*; CHRM1 PAM: -20.4

How did CC[N+](C)(C)c1cccc(O)c1 do in these assays?
CHO-K1 Ca antag: -6.8; CHRM1 agonist: 16.0*; CHO-K1 Ca ag: 0.9; M1 PAM parental: 9.3; M1 antag: -25.8; CHRM1 PAM: -0.9
